# According to PubChem BioAssay AID602313 (National Center for Advancing Translational Sciences (NCATS), 2012):
# The whole screen tested about 390,000 compounds, of which about 760 (0.19%) were called active. Not shown: some 3% with an inconclusive outcome. Shown is part of a subset that was picked to be rich in actives. Unmarked numbers belong to inactive results. The call rests on the fitted dose curve; in most records, active means well fitted inhibition curve with a large enough effect; inconclusive means small, poorly fitted or top-dose-only effect; inactive means flat fitted curve, though single readings scatter.
# Assay: qHTS for Inhibitors of Vif-A3F Interactions: qHTS; further: nearly all actives have a fitted effect of over 65% in size; on activity, negative = active: % of control where 0% means no effect
# Conditions: HeLa A3F-eYFP + Vif (tagged APOBEC3F with the HIV-1 protein that degrades it), YFP fluorescence increase; series mostly up to 46.1 µM; activity, negative = active: at the top concentration
# Excerpt: The recent discovery and characterization of host restriction factors, which provide a potent defense to invading retroviruses, has provided new targets for antiviral drug development. APOBEC3G (A3G) and APOBEC3F (A3F) are potent cytidine deaminases that block HIV-1 replication; HIV-1 expresses the Vif protein, which counteracts A3G and A3F by binding to them and inducing their proteasomal degradation. The Vif-A3G and Vif-A3F interactions provide two potential targets for development of small molecules which can interfere with the ability of Vif to degrade A3G or A3F. […] To identify inhibitors that can interfere with Vif mediated degradation of A3G and A3F, we have developed Hela cell lines that stably express A3G or A3F tagged with eYFP at the C-terminal end (A3G-eYFP or A3F-eYFP, respectively) and Vif. In the absence of an inhibitor, Vif induces degradation of A3G-eYFP and A3F-eYFP, and the cells are not fluorescent. In the presence of an inhibitor, it is expected that Vif will be unable to degrade A3G-eYFP and/or A3F-eYFP, resulting in an increase in yellow fluorescence. In this assays Vif A3F was screened against the Molecular Library Small Molecule Repository (MLSMR). NIH Chemical Genomics Center [NCGC] NIH Molecular Libraries Probe Centers Network [MLPCN] MLPCN Grant: MH093245 Assay Submitter (PI): Vinay Pathak, National Cancer Institute
# 5 uL of 700 cells/well of A3F-YFP cells are dispensed into black, clear bottom plates. The plates are incubated overnight at 37 deg C. 23 nL of compounds are added by pintool. The plates are incubated overnight at 37 deg C and then read on the TTP Acumen (Ex 488/ Em 500-530).
# Potency means the concentration at half of the fitted maximal effect.
Structure (SMILES),"activity, negative = active [%]",Potency
CC(=O)c1cccc(NC(=O)C2CCCN(S(=O)(=O)c3cccc4nonc34)C2)c1 (stereo not given),,31.6 µM (active)
Cc1cc(NC(=O)CN2C(=O)NC(CCc3ccccc3)C2=O)no1 (stereo not given),-0.801,
CCCn1c(NCc2ccccc2F)nc2ccccc21,-0.341,
CCOC(=O)C(Cc1ccccc1)NC(=O)CCc1c(C)nc2c(c(C)nn2-c2ccc(C)c(C)c2)c1C (stereo not given),-9.62,
O=C(COc1ccccc1)NCc1ccc2c(c1)CCN2C(=O)c1ccc(F)cc1,-0.141,
CCc1nc(Nc2ccc3nccnc3c2)c2oc3ccccc3c2n1,,22.4 µM (active)
O=C(NCC(c1ccc2c(c1)OCO2)N1CCN(c2ccccc2)CC1)C(=O)Nc1ccccc1F (stereo not given),2.29,
CCC1CN(S(=O)(=O)c2cc(-c3cc(C)no3)ccc2C)c2cc(C)ccc2O1 (stereo not given),-2.18,
CCOc1ccc(S(=O)(=O)c2cn(Cc3ccc(OC)cc3)c3ccc(F)cc3c2=O)cc1,2.26,
O=C(NC1CC(=O)N(c2ccc(F)cc2)C1)C1CCCCC1 (stereo not given),1.21,
CCN(Cc1ccccc1)C(=O)c1cn(-c2cccc(OC)c2)c(=O)c2ccccc12,5.04,
O=C(NCc1ccccc1)c1ccc2c(c1)nc1n2CCCCC1,0.601,
CCN(CC)C(=O)CSC(Nc1cccc(F)c1)=C(C#N)C#N,,10 µM (active)
Fc1ccc(CNc2nc3ccccc3n3nnnc23)cc1,,7.94 µM (active)
Cc1ccc(N2CC(C(=O)Nc3ccc(N(C)C)cc3)CC2=O)cc1Cl (stereo not given),-7,
CCn1c(/C=C/c2ccc([N+](=O)[O-])o2)nc2ccccc2c1=O,,22.4 µM (active)
Cc1ccc(CNC(=O)c2ccccc2CCc2ccccc2)cc1,-11,
CC(=O)c1cccc(NC(=O)C2CCCN2S(=O)(=O)c2cccc3nsnc23)c1 (stereo not given),0.838,
COc1cccc(/C=N/NC(=O)c2[nH]nc3c2CCc2ccccc2-3)c1O,,25.1 µM (active)
Fc1ccc(CSc2nc(NCc3ccccc3)c3ccccc3n2)cc1,4.7,
CCCCOC(=O)/C(C#N)=C/c1ccc(-c2cccc(C(F)(F)F)c2)o1,0.984,
CCOC(=O)CCCNC(=O)CN1C(=O)NC(CCc2ccccc2)C1=O (stereo not given),-1.81,
O=C(CCCn1c(=O)c2cccn2c2cccnc21)NCc1ccc(F)cc1,0.614,
COCCNc1nc(-c2ccccc2)nc2c1oc1ccccc12,-39.4,
Cc1cc(C)cc(NC(=O)CSc2nc(=O)n(CCN3CCOCC3)c3c2CCC3)c1,1.36,

Structure (SMILES),"activity, negative = active [%]",Potency
COc1ccccc1NC(=O)CN1C(=O)c2ccccc2Sc2ccc(C(=O)N3CCCC3)cc21,-7.22,
CCCCn1c(N)c(N(CCC(C)C)C(=O)c2ccc([N+](=O)[O-])o2)c(=O)[nH]c1=O,,10 µM (active)
Cc1[nH]c2ccccc2c1C(c1ccccc1)c1cccs1 (stereo not given),1.42,
COc1cc(CN(C(=O)c2ccccc2Br)c2ccccn2)cc(OC)c1OC,0.907,
CCc1cccc(CC)c1NC(=O)Cn1c(=O)c(-c2cc(C)ccc2NC(C)=O)nc2ccccc21,-4.89,
O=c1cc(COc2cccc(C(F)(F)F)c2)nc2sc3c(n12)CCCC3,-7.96,
N#CCSc1ccccc1NC(=O)CN1C(=O)NC(CCc2ccccc2)C1=O (stereo not given),,25.1 µM (active)
O=C(NC1CC(=O)N(c2ccccc2)C1)c1ccco1 (stereo not given),0.19,
CCOc1ccc(/C=C(\C#N)c2nc3ccccc3c(=O)[nH]2)cc1OC,-2.28,
CCCCN(CC)CCCNC(=O)c1nn(C)c2c1CS(=O)(=O)c1ccccc1-2,-0.187,
CC(=O)N1CCCc2cc(S(=O)(=O)N3CCC(C(=O)NCc4ccc(F)cc4)CC3)ccc21,-3.28,
S=c1[nH]c2ccccc2c2ccccc12,0.31,
Cc1ccc(N=Cc2c(O)n(-c3nccs3)c(=O)c3ccccc23)c(C)c1,,25.1 µM (active)
CCCCn1c(=O)c2oc3ccccc3c2n(CC(=O)Nc2ccccc2OC)c1=O,-15.2,
CCCOC(=O)c1c(NC(=O)c2cc3nc(-c4ccc(OC)cc4)cc(C(F)(F)F)n3n2)sc2c1CCCC2,1.95,
O=C(Nc1ccc(Br)cc1)c1cc2nc(-c3ccccc3)cc(-c3ccccc3)n2n1,4.65,
Cc1ccc(CSCC(=O)N(C)CC(=O)Nc2cccc(F)c2)cc1,7.18,
COc1ccc(NC(=O)c2sc3nc(-c4cc5cccc(OC)c5oc4=O)[nH]c(=O)c3c2C)cc1,6.98,
COc1cc2c(cc1OC)C(COc1ccc(F)cc1)N(C(=O)c1ccccc1F)CC2 (stereo not given),7.39,
O=C(CCS(=O)(=O)c1ccccc1)N(Cc1cccnc1)c1nc2c(F)cccc2s1,-3.73,
COc1ccc(-n2c(=O)c3sc4ccccc4c3n(CC(=O)Nc3cccc(C)c3)c2=O)cc1,-15.1,
COc1ccc(-c2nc3cnccn3c2NC(C)(C)CC(C)(C)C)cc1O,5.18,
Fc1ccc(CN2CCc3nc(Nc4ccccc4)ncc3C2)cc1F,5.34,
CCn1cc2nc(SCc3cccc(F)c3)n(CCc3ccccc3)c(=O)c2n1,4.66,
COc1ccc(NC(=O)c2cnc(Nc3ccc(C)c(Cl)c3)c3ccccc23)cc1OC,1.11,
